Experimental data from PubChem BioAssay AID624481 (The Scripps Research Institute Molecular Screening Center, 2012).
Unmarked numbers belong to inactive results. Activity calls are given as the source filed them. Rule as the data show it: active = inhibition above about 50%; inactive = the rest.

These compounds were tested against Prolyl endopeptidase-like (Mus musculus) (UniProt Q8C167) (assay: purified PREPL inhibitors, PREPL inhibitor project, biochemical, gel-based competitive ABPP, fluorescence, HTS hits (AID 624481)). Conditions: at 20 µM, active compounds read high.
Sequence of Prolyl endopeptidase-like (Mus musculus) (Q8C167 whole entry, looked up): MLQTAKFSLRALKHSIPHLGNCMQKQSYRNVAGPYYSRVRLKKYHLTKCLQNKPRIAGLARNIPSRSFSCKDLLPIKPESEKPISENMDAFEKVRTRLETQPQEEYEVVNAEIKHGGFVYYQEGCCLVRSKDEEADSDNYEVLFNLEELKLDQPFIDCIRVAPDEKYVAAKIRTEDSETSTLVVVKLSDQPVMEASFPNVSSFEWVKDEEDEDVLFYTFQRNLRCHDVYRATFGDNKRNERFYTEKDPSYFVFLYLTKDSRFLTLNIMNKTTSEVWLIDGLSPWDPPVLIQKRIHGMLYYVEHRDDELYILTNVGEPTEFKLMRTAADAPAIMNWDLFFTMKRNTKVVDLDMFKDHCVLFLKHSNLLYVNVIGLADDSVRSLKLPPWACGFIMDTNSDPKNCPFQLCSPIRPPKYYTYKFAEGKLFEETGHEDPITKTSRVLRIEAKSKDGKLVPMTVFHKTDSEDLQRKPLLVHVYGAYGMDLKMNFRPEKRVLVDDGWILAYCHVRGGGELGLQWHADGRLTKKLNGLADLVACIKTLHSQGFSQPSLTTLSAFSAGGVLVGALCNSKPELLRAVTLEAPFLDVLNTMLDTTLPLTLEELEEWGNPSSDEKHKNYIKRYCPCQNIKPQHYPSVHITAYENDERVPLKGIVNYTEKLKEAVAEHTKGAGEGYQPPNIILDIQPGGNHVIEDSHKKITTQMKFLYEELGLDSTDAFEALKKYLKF
`COc1cccc(C2=CC(c3ccc(N(C)C)cc3)n3nnnc3N2)c1` (stereo not given) gave an inhibition of -95%.
`COc1cc2[nH]c3c(N4CCN(c5ccccn5)CC4)ncnc3c2cc1OC` gave an inhibition of 1%.
`CCC(CO)[n+]1c(C)cc(/C=C2\Sc3ccccc3N2Cc2ccccc2)cc1C` (stereo not given) showed an inhibition of -20%.
`COc1ccc(N2CCN(c3nc4c(C)cccn4c(=O)c3/C=C(\C#N)C(N)=O)CC2)cc1` was tested, and the inhibition was -53%.
`C#CCOCCOCCOCCNc1nc(N2CCN(C(=O)[C@H](Cc3cc4ccccc4[nH]3)n3cc([C@@H](N)C(C)CC)nn3)CC2)nc(N2CCN(C(=O)[C@H](Cc3cc4ccccc4[nH]3)n3cc([C@@H](N)Cc4ccc(O)cc4)nn3)CC2)n1` (stereo not given in full) gave an inhibition of -104%.
For `CCC[C@@H](CN1CCC[C@H]1CN1C(N)=NC[C@H]1C(C)C)N1C[C@@H]([C@H](C)CC)N(CCCC2CCCC2)C1=N`, the inhibition was -68%.
`CC(C)C[C@@H]1CN=C(N)N1C[C@@H]1CCCN1C[C@@H](C(C)C)N1C[C@@H](Cc2ccccc2)N(CCCC2CCCC2)C1=N` was tested, and the inhibition was -52%.
`Cc1cc(OCC(=O)Nc2ccc(N3CCN(C)CC3)cc2)ccc1Cl` was tested, and the inhibition was -14%.
In the case of `COc1cc2c(cc1OC)C(Cc1ccc(O)c(Oc3ccc(C[C@H]4c5cc(OC)c(OC)cc5CCN4C)cc3)c1)N(C)CC2` (stereo not given in full), the inhibition is reported as 66% (active).
Compound `Cc1ccccc1OCc1nnc(SCC(=O)Nc2ccc(N3CCOCC3)c(Cl)c2)n1C` has an inhibition of -46%.
For `c1cncc(N=c2scc(-c3cccc4ccccc34)n2CCCn2ccnc2)c1`, the inhibition was -95%.
`CN(C)c1ccc(C(CNC(=O)c2ccccc2F)c2c[nH]c3ccccc23)cc1` (stereo not given) was tested, and the inhibition was -10%.
In the case of `C[N+](C)(CCCCCC[N+](C)(C)CCCN1C(=O)c2cccc3cccc(c23)C1=O)CCCN1C(=O)c2cccc3cccc(c23)C1=O`, the inhibition is reported as -29%.
Work on `O=C(C1=C[C@@H](c2ccccc2)C[C@@H](OCc2ccc(CO)cc2)O1)N1CCN(Cc2ccc3c(c2)OCO3)CC1` yielded an inhibition of -73%.
In the case of `Cc1noc(C)c1S(=O)(=O)N(C)C[C@H]1Oc2c(NC(=O)Nc3ccc(C(F)(F)F)cc3)cccc2C(=O)N([C@H](C)CO)C[C@@H]1C`, the inhibition is reported as 9%.
In the case of `Cc1cccc(OCC(=O)Nc2ccc(N3CCN(C(=O)c4ccco4)CC3)cc2)c1`, the inhibition is reported as -15%.
Compound `COc1ccc(Nc2nc(N3CCCC3)c3ccccc3n2)cc1` has an inhibition of -50%.
Work on `Cc1cccc(OCC(=O)Nc2ccc(N3CCN(C(=O)c4ccccc4)CC3)cc2)c1` yielded an inhibition of -12%.
With `CCOc1ccc(CCNC(=O)c2ccc3c(=O)[nH]c4c(C(=O)NC(C)C)sc(=S)n4c3c2)cc1` the inhibition was 14%.
With `CCCCCN=C(N)NN=Cc1c[nH]c2ccc(OC)cc12` the inhibition was -11%.
In the case of `CCN(CC)CCNc1ccc(CO)c2sc3ccccc3c(=O)c12`, the inhibition is reported as -23%.
`CN(C)c1ccc(C(O)P(=O)(OCc2ccccc2)c2ccc(N(C)C)cc2)cc1` (stereo not given) showed an inhibition of -57%.
With `COc1ccc(N2CCN(C(=O)c3cn(C4CCCC4)c(=O)c4c3c3ccccc3n4C)CC2)cc1` the inhibition was 92% (active).
`CCOc1ccc(Nc2nc(NCC3CCCO3)c3ccccc3n2)cc1` (stereo not given) was tested, and the inhibition was 12%.
`CN(CC(=O)Nc1ccc(Cl)cc1)C(=O)c1cccc(S(=O)(=O)N2CCN(Cc3ccccc3)CC2)c1` showed an inhibition of 1%.
